PubChem BioAssay AID430 (Sanford-Burnham Center for Chemical Genomics, 2006)
Out of some 63,000 compounds screened, about 1,100 (1.7%) were called active. The entries come from a sample that favours actives as a whole. Measured potencies and affinities stand elsewhere. Unmarked numbers belong to inactive results. No stated cut-off is given here; in the data, active means cytotoxicity above about 50%; inactive means the rest.

assay: HPDE-C7 pancreatic duct cell viability loss – fluorescence, HTS (AID 430); conditions: HPDE-C7 pancreatic duct cells viability, at 10 µM, active compounds read high;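 further: cells exposed to compound for 48 hours before viability readout; 0% = vehicle and 100% = reference cytotoxic drug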

Question: With CC(=O)[C@@H]1[C@@H]2C(=O)N(Cc3ccccc3)C(=O)[C@@H]2C2c3ccccc3C=CN21 (stereo partly drawn) as the molecule, how does the cytotoxicity read?
Answer: 3.9%

Question: Which cytotoxicity does the source give for CC1CCCN(c2ncnc3c2cnn3-c2ccccc2)C1 (stereo not drawn) here?
Answer: -9.4%

Question: Which cytotoxicity does the source give for CCc1c(C)nc2cc(-c3ccc(OC)c(OC)c3)nn2c1N1CCCC1 here?
Answer: 8.9%

Question: Which cytotoxicity does the source give for Cc1cc(C(=O)NCC2CCCO2)n(-c2ccccc2)n1 (stereo not drawn) here?
Answer: 0.2%

Question: Which cytotoxicity does the source give for c1ccc(Cc2nnc3sc(Nc4ccccc4)nn23)cc1 here?
Answer: 3%

Question: Which cytotoxicity does the source give for COc1ccc(C(=O)n2c(-c3ccco3)nc3ccccc32)cc1 here?
Answer: 66.4% (active)

Question: For COc1ccccc1S(=O)(=O)Cc1ccc(C(=O)NC(C)c2ccc3c(c2)OCCO3)o1 (stereo not drawn), which cytotoxicity is on record?
Answer: -4.2%

Question: For CCOc1ccccc1CN(Cc1ccco1)S(=O)(=O)c1ccc(-n2cnnn2)c(OC)c1, which cytotoxicity is on record?
Answer: 56.5% (active)

Question: Which cytotoxicity does the source give for Cc1ccc(C)c(CN2CCCNC2=O)c1 here?
Answer: -5.7%

Question: Which cytotoxicity does the source give for CCOc1ccccc1CNC(=O)C1CCN(c2nc3ccccc3o2)CC1 here?
Answer: -9.3%

Question: With CCOC(=O)C1=C(C)NC(SCC(=O)Nc2nc(C)cs2)=C(C#N)C1c1cccs1 (stereo not drawn) as the molecule, how does the cytotoxicity read?
Answer: 78.9% (active)

Question: For CC1Cc2cc(C(=O)O)ccc2O1 (stereo not drawn), which cytotoxicity is on record?
Answer: -26.7%

Question: For O=C(c1ccccc1F)N1CCN(c2cccc(C(F)(F)F)c2)CC1, which cytotoxicity is on record?
Answer: -5%

Question: With CC1CC(=O)N(CC(=O)N2CCCC2)c2ccccc2S1 (stereo not drawn) as the molecule, how does the cytotoxicity read?
Answer: -19.6%

Question: For COC(=O)c1ccccc1NC(=O)Cn1cc2c(n1)CCC(C)C2 (stereo not drawn), which cytotoxicity is on record?
Answer: -7.1%

Question: Which cytotoxicity does the source give for O=C1NCCCC2c3c(cc(Br)c(O)c3Br)OC12N1CCOCC1 (stereo not drawn) here?
Answer: -5.7%

Question: For Cc1cc(C)nc(NCCCc2ccccc2)n1, which cytotoxicity is on record?
Answer: -5.9%

Question: Which cytotoxicity does the source give for CCn1cc(SCC(=O)NCc2ccc3c(c2)OCO3)c2ccccc21 here?
Answer: 4.6%

Question: Which cytotoxicity does the source give for Fc1ccc2[nH]c3c(N4CCN(Cc5ccc6c(c5)OCO6)CC4)ncnc3c2c1 here?
Answer: 89.3% (active)

Question: Which cytotoxicity does the source give for CC1=C(C#N)c2nc(N)c(C#N)c(C)c2/C1=C\c1ccccc1 here?
Answer: 107% (active)

Question: Which cytotoxicity does the source give for Cc1ccccc1OCC(O)Cn1c(N2CCN(c3ccccc3)CC2)nc2c1c(=O)[nH]c(=O)n2C (stereo not drawn) here?
Answer: 82.9% (active)

Question: With CCCN(C#N)c1nc(NCC)nc(NC(C)C)n1 as the molecule, how does the cytotoxicity read?
Answer: -11.1%

Question: With CCN(CC)CCNC(=O)c1ccc2c(c1)ncn2C1CCCCC1 as the molecule, how does the cytotoxicity read?
Answer: 0.5%

Question: Which cytotoxicity does the source give for CN1CCN(S(=O)(=O)c2ccc3c4c(cccc24)C(=O)N3)CC1 here?
Answer: 5.6%

Question: For C=CCn1c(NC(=O)c2ccccc2Cl)c(C#N)c2nc3ccccc3nc21, which cytotoxicity is on record?
Answer: 17.3%

Question: For CCN(CC)c1ccc2cc(-c3nc4ccccc4n3C)c(=O)oc2c1, which cytotoxicity is on record?
Answer: 67% (active)

Question: With COc1ccc(C2C3=C(CC(c4ccco4)CC3=O)Nc3ccccc3N2C(C)=O)cc1 (stereo not drawn) as the molecule, how does the cytotoxicity read?
Answer: -12.7%

Question: For CCOc1ccccc1Oc1cn[nH]c1-c1ccc(OC)cc1O, which cytotoxicity is on record?
Answer: 51.7% (active)

Question: For COCCn1c(SCC(=O)N2CCCC2)nnc1-c1ccoc1C, which cytotoxicity is on record?
Answer: 5.7%

Question: For Cc1nc(N2CCC(C)CC2)c2c(C)c(C(=O)O)sc2n1, which cytotoxicity is on record?
Answer: -38.1%

Question: With C=CCn1c(SCCC(=O)O)nc2c1c(=O)n(C)c(=O)n2C as the molecule, how does the cytotoxicity read?
Answer: -15.6%

Question: For CCOc1ccc(N(CC(=O)N2CCc3ccccc32)S(=O)(=O)c2c(C)noc2C)cc1, which cytotoxicity is on record?
Answer: -26.9%

Question: Which cytotoxicity does the source give for CC(=O)NC(C)C(=O)OCC(=O)c1ccc(Cl)s1 (stereo not drawn) here?
Answer: -1.2%

Question: For CCCCCCNC(=O)C(C#N)c1nc2ccccc2nc1N1CCOCC1 (stereo not drawn), which cytotoxicity is on record?
Answer: 20.3%

Question: For O=C(NC1CCCCC1)C1CC(=O)N(c2ccc(Cl)cc2)C1 (stereo not drawn), which cytotoxicity is on record?
Answer: -9.5%

Question: Which cytotoxicity does the source give for CSc1nc(=NC(C)=O)ss1 here?
Answer: -2%

Question: For COCC(=O)Nc1nc2n(n1)C(c1ccc(OC)cc1)CC(c1ccc(OC)cc1)N2 (stereo not drawn), which cytotoxicity is on record?
Answer: 2.7%

Question: With CCC(C)n1cnc2c(c1=O)c1nc3ccccc3nc1n2-c1ccc2c(c1)OCCO2 (stereo not drawn) as the molecule, how does the cytotoxicity read?
Answer: -13.4%

Question: With COc1ccc(S(=O)(=O)Nc2cccc(Cl)c2)cc1OC as the molecule, how does the cytotoxicity read?
Answer: 13.9%

Question: Which cytotoxicity does the source give for COc1ccc2nc(NCCO)[nH]c2c1 here?
Answer: -13.5%

Question: Which cytotoxicity does the source give for Cn1c(C(=O)N2CCCC2)cc2c(=O)n(C)c3ccccc3c21 here?
Answer: 14.1%

Question: For O=C(c1cnn2ccccc12)N(Cc1ccco1)C1CCCC1, which cytotoxicity is on record?
Answer: -3.3%

Question: For CCOc1ccc(N2CC(C(=O)NCCc3ccc(OC)c(OC)c3)CC2=O)cc1 (stereo not drawn), which cytotoxicity is on record?
Answer: 5.7%

Question: Which cytotoxicity does the source give for CC(=O)N1CCN(C2c3cccc4cccc(c34)C2NS(=O)(=O)c2ccccc2)CC1 (stereo not drawn) here?
Answer: -18.7%

Question: With Cc1cccc(N2CCN(C(=O)c3ccncc3)CC2)c1C as the molecule, how does the cytotoxicity read?
Answer: 34.4%

Question: Which cytotoxicity does the source give for CCOc1ccc(OC(=O)c2cccnc2)cc1 here?
Answer: 4.1%

Question: For Cc1cc(O)c(-c2cc(C(=O)Nc3ccc(S(=O)(=O)N4CCOCC4)cc3)[nH]n2)cc1C, which cytotoxicity is on record?
Answer: 1%

Question: For O=c1[nH]nnc2c1sc1nc(N3CCOCC3)c3c(c12)CCCC3, which cytotoxicity is on record?
Answer: 30.8%
